In PubChem BioAssay (NCATS):
Inconclusive results are not listed. Where a call stands in place of a potency, no number is given. Values without a mark were called inactive. Activity calls are given as the source filed them. Calls follow the shape of the dose curve; as a rule, active = well fitted curve in the direction sought with a large enough effect; inconclusive = small, poorly fitted or top-dose-only effect, or another doubt; inactive = no such curve, though single readings can be large; an effect the other way counts as inactive or inconclusive.

Tests used:
[1] = target: Rap guanine nucleotide exchange factor 3 (Homo sapiens) (UniProt O95398); assay: Confirmatory qHTS for antagonist of cAMP-regulated guanine nucleotide exchange factor 3 (EPAC1) (AID 1645880); also: nearly all actives have a fitted effect of over 55% in size; also: potency is read from the fitted curve at half-maximal effect
Outline: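 Nucleotide exchange uses 100 nM EPAC1, 250 nM RAP1B-BODIPY-GDP and 50 uM GDP, with compounds in a concentration-titration series. After 5 min at room temperature, fluorescence (480 nm ex/540 nm em) is read every 5 min for 30 min. Data are normalized to control ATA and DMSO.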

[2] = target: Rap guanine nucleotide exchange factor 3 (Homo sapiens) (UniProt O95398); assay: Confirmatory qHTS for agonist of cAMP-regulated guanine nucleotide exchange factor 3 (EPAC1) (AID 1645881);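 also: EPAC1 catalysed release of BODIPY-GDP from Rap1B seen as fluorescence loss; nearly all actives have a fitted effect of over 75% in size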
[3] = target: Rap guanine nucleotide exchange factor 4 (Homo sapiens) (UniProt Q8WZA2); assay: Confirmatory qHTS for agonist of cAMP-regulated guanine nucleotide exchange factor 4 (EPAC2) (AID 1645884);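 also: nucleotide exchange releases bodipy-GDP from Rap1 and this lowers its fluorescence; nearly all actives have a fitted effect of over 65% in size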
[4] = target: Rap guanine nucleotide exchange factor 4 (Homo sapiens) (UniProt Q8WZA2); assay: Confirmatory qHTS for antagonist of cAMP-regulated guanine nucleotide exchange factor 4 (EPAC2) (AID 1645885); also: nearly all actives have a fitted effect of over 25% in size; also: potency is read from the fitted curve at half-maximal effect
[5] = target: Rap guanine nucleotide exchange factor 3 (Homo sapiens) (UniProt O95398); assay: Counterscreen qHTS for antagonist of cAMP-regulated guanine nucleotide exchange factor 3 (EPAC1) (AID 1645888);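 also: fluorescence loss as bound BODIPY-GDP is released from Rap1B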
Outline: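 Measured: fluorescence of BODIPY-GDP bound to Rap1B, which falls as exchange proceeds. Conditions include 50 uM competing GDP, 5 and 30 min reads, and a later cAMP challenge for antagonist detection.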

Rap guanine nucleotide exchange factor 4 (Homo sapiens), sequence (Q8WZA2 whole entry, looked up): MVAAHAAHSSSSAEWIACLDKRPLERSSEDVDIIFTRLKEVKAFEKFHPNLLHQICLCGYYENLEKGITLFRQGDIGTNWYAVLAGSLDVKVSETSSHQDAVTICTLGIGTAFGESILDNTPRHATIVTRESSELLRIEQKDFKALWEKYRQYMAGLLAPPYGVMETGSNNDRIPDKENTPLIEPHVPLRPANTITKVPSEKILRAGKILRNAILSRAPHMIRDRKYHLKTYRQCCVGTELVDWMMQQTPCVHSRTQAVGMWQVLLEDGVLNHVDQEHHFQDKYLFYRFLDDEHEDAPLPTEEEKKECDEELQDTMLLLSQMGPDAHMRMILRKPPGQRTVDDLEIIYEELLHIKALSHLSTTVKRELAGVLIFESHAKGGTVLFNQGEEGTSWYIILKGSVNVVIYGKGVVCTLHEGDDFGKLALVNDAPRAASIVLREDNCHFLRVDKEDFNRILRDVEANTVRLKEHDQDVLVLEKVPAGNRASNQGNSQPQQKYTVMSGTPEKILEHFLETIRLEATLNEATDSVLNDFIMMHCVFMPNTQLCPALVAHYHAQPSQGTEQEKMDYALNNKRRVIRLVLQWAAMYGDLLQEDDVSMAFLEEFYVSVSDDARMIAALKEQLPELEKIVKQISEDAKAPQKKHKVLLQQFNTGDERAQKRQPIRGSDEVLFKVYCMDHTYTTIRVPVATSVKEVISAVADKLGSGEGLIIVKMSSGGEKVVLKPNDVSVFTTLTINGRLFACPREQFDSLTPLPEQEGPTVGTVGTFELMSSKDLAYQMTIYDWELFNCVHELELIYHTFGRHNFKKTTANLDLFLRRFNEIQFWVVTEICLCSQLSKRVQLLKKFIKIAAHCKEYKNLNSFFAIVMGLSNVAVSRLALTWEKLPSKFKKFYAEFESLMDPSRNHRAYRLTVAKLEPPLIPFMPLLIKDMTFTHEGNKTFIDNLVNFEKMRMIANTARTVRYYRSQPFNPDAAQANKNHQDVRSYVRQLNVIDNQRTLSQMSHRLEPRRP
Rap guanine nucleotide exchange factor 3 (Homo sapiens), sequence (O95398 whole entry, looked up): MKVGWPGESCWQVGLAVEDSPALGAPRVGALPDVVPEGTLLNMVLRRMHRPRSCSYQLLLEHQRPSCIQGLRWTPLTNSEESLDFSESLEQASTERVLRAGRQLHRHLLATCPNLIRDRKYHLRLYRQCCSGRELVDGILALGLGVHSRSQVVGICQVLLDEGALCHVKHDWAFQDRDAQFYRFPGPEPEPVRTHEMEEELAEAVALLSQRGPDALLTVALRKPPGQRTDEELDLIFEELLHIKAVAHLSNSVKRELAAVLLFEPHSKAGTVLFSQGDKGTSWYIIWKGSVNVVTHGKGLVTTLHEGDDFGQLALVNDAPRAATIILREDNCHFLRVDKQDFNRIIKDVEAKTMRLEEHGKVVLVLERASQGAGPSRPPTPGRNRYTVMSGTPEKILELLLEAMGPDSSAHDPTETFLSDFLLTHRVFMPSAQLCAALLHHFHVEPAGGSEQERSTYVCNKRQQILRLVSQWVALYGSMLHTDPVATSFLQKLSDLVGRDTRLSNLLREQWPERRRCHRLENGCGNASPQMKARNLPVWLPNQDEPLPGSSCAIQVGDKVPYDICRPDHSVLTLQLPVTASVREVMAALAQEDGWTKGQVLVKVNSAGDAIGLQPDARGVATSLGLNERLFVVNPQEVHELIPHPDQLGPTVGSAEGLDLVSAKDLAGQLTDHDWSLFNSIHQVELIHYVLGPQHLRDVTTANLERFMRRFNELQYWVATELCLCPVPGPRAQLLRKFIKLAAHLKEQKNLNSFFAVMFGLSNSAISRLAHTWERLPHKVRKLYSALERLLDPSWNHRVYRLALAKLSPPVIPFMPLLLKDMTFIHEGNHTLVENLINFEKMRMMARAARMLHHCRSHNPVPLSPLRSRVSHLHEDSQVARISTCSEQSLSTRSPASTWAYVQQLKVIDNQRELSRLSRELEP

Compound | Potency [1] | Potency [2] | Potency [3] | Potency [4] | activation [3] | outcome [4] | activity change, negative = inhibition [5]
CN(CC(=O)O)c1ccc(/C=C/c2ccnc3ccccc23)cc1 | inactive | inactive | inactive | 55.5 µM (active) |  |  | 
COc1ccccc1N1CCN(c2ccc3c(c2)S(=O)(=O)c2cccc(C(=O)NCC4CC4)c2C3=O)CC1 | inactive | inactive | inactive | inactive |  |  | 
CC/C(=C/c1ccccc1OC)c1cc(-c2ccccc2)cc2oc3ccccc3c12 | inactive | inactive | inactive | inactive |  |  | 
CCC1CCCCN1CCCNC(=O)CCC(=O)N1CC(C)Oc2ccccc21 (stereo unspecified) | inactive | inactive | inactive | inactive |  |  | 
Cc1cc(-c2cc(F)cc3c2OC(CNC(=O)CCn2cncn2)C3)ccc1F (stereo unspecified) | inactive | inactive | inactive | inactive |  |  | 
C1=Cc2ccccc2/C1=C\c1ccc2c(c1)OCO2 | inactive | inactive | inactive | inactive |  |  | 
O=C(O)c1cc(-c2ccc(-c3c(-c4ccc5c(c4)OCO5)noc3-c3ccsc3)cc2)nc2ccccc12 | 75.7 µM (active) | inactive | inactive | 37.9 µM (active) |  |  | 
CC(=O)CCc1oc2ccc(C)cc2c1-c1ccccc1 | inactive | inactive | inactive | inactive |  |  | 
Cn1cccc1-c1cc(C(=O)N/N=C/c2ccc(F)cc2)[nH]n1 | inactive | inactive |  | inactive | -2.5% [at 17.1 µM, percent relative to cAMP agonist control] |  | 
C/C(CC(=O)Nc1ccc2ccccc2c1)=N\NC(=O)c1cnccn1 | inactive | inactive | inactive | inactive |  |  | 
COc1ccccc1NC(=O)Nc1nc(CC(=O)Nc2ccc(N(C)C)cc2)cs1 | inactive | inactive |  | inactive | 15.9% [at 17.1 µM, percent relative to cAMP agonist control] |  | 
COC(=O)c1cc(CNC(=O)c2ccccn2)cc(NC(=O)c2ccccc2OC)c1 | inactive | inactive | inactive | inactive |  |  | 
Cc1nc(C)n(CC(=O)NCC2Cc3cc(-c4cccc(OC(F)(F)F)c4)ccc3O2)n1 (stereo unspecified) | inactive | inactive | inactive | 44.1 µM (active) |  |  | 
COCCCn1c(-c2ccccc2)nc2ccccc2c1=O | inactive | inactive | inactive | inactive |  |  | 
Nc1ccn(C2C=CC(CO)O2)c(=O)n1 (stereo unspecified) | inactive | inactive | inactive | inactive |  |  | 
COc1ccc(CNC(=O)[C@@H]2CC=C[C@@H]3CCN(Cc4ccccc4)C(=O)[C@@H]32)cc1 | inactive | inactive | inactive | inactive |  |  | 
CCOC(=O)N1CCC(N2CCOc3ccc(CN4CCC(O)(c5cccnc5)CC4)cc3C2)CC1 | inactive | inactive | inactive | inactive |  |  | 
CC(C)CC1C(=O)N(Cc2cn(CCC3OCCCO3)nn2)CCS(=O)(=O)N1Cc1ccc(-c2ccc(F)cc2)cc1 (stereo unspecified) | inactive | inactive | inactive | inactive |  |  | 
O=C(C[N+]12CN3CN(CN(C3)C1)C2)c1ccc(I)cc1 | inactive | inactive | inactive | inactive |  |  | 
NC(=O)Nc1ccc(/C=C2\C=Cc3ccccc32)cc1 | inactive | inactive | inactive | 44.1 µM (active) |  |  | 
O=C(C[n+]1cccc2cc(Cl)ccc21)c1ccc(Br)cc1 | inactive | inactive | inactive | inactive |  |  | 
Cc1[nH]c2ccccc2c1/C=C/c1ccnc2ccccc12 | inactive | inactive | inactive | inactive |  |  | 
C(=C\c1nccc2ccccc12)/c1ccc(N2CCOCC2)cc1 | inactive | inactive | inactive | inactive |  |  | 
COc1cc(CCN(C(=O)c2cccc(S(C)(=O)=O)c2)C(CCc2ccccc2)c2nc3ccccc3[nH]2)cc(OC)c1 (stereo unspecified) | inactive | inactive | inactive | inactive |  |  | 
CN(Cc1cccc2ncccc12)C(=O)c1cnn(-c2nccc(-c3ccccc3F)n2)c1C1CC1 | inactive | inactive | inactive | 15.6 µM (active) |  |  | 
COc1cc(C(=O)N(Cc2cc3ccc(C)cc3nc2N(C)C)C2CC2)cc(OC)c1OC | inactive | inactive | inactive | 17.5 µM (active) |  |  | 
COc1ccc(NC(=O)Cn2c(SCc3cc(C)ccc3C)nc3ccncc32)c(OC)c1OC | inactive | inactive | inactive |  |  | inactive [at 12.7 µM] | 
COc1ccc(C(=O)NC2CCCc3ccccc32)c(OC)c1OC (stereo unspecified) | inactive | inactive |  | inactive | 0% [at 17.1 µM, percent relative to cAMP agonist control] |  | 

Compound | Potency [1] | Potency [2] | Potency [3] | Potency [4] | activation [3] | outcome [4] | activity change, negative = inhibition [5]
CC(C)C[C@@H](COc1ccccc1)N1CCN(Cc2ccccc2)CCC1=O | inactive | inactive | inactive | 62.2 µM (active) |  |  | 
CC(=O)Nc1ccc(SC[C@H](C)CN2CC[C@H](C(C)(C)C)CCC2=O)cc1 | inactive | inactive | inactive | 44.1 µM (active) |  |  | 
CC(C)N(C(=O)Nc1ccc2nsnc2c1)C(C)C | 22.4 µM (active) | inactive |  | inactive | 2.55% [at 17.1 µM, percent relative to cAMP agonist control] |  | 
N#Cc1cc(NC(=O)c2ccc(Cl)cc2)ccc1Sc1ccccc1 | inactive | inactive | inactive | inactive |  |  | 
COc1cccc(OC)c1NC(=O)c1ccc(-c2cc(Cl)ccc2Cl)o1 | inactive | inactive | inactive | inactive |  |  | 
O=C(COC(=O)/C=C/c1cccc(C(F)(F)F)c1)NC(=O)NC1CCCC1 | inactive | inactive |  | inactive | 4.78% [at 17.1 µM, percent relative to cAMP agonist control] |  | 
COc1cccc(-c2nc3cc(SC)ccc3cc2CN(C(=O)c2sccc2C)C2CC2)c1 | inactive | inactive | inactive | 31.2 µM (active) |  |  | 
CCOC(=O)Cc1nnc(NC(=O)CSc2nnc3c(n2)[nH]c2ccccc23)s1 | 44.7 µM (active) | inactive |  | inactive | 6.98% [at 17.1 µM, percent relative to cAMP agonist control] |  | -37.4% [at 30.8 µM]
COc1ccc(SC[C@H](C)CN2CC[C@H](C)CCC2=O)cc1 | inactive | inactive | inactive | inactive |  |  | 
O=C1[C@H](Cc2ccccc2)NCCCC[C@H](c2ccco2)N1Cc1ccccc1 | inactive | inactive | inactive | inactive |  |  | 
CN(C)c1ccc(/C=C/c2ccnc3ccc4ccccc4c23)cc1 | 49.8 µM (active) | inactive | inactive | 55.5 µM (active) |  |  | 
CCC(C(=O)Nc1cc(OC)ccc1OC)n1nc(-c2ccccc2)c2c(c1=O)CCCC2 (stereo unspecified) | inactive | inactive | inactive | inactive |  |  | 
Cc1cccc(NC(=O)CC2Nc3cccc4cccc(c34)NC2=O)c1 (stereo unspecified) | 75.7 µM (active) | inactive | inactive | inactive |  |  | 
Cc1cccc(C)c1OCC(=O)N(Cc1ccco1)Cc1ccco1 | inactive | inactive | inactive | inactive |  |  | 
COC(=O)C(Cc1ccc(O)cc1)NC(=O)CCc1nc2ccccc2s1 (stereo unspecified) | inactive | inactive | inactive | inactive |  |  | 
Cc1cc(NC(=O)CSc2nc(-c3ccccc3)nc3c2c(=O)n(C)c(=O)n3C)no1 | inactive | inactive |  | inactive | 0% [at 17.1 µM, percent relative to cAMP agonist control] |  | 
CC(C(=O)Nc1ccccc1C(F)(F)F)n1nc(-c2ccccc2)c2c(c1=O)CCCC2 (stereo unspecified) | inactive | inactive | inactive | inactive |  |  | 
COc1ccc(-c2[nH]c(-c3ccc(SC)cc3)nc2SCC(=O)Nc2nccs2)cc1 | 84.9 µM (active) | inactive | inactive | inactive |  |  | 
CN(C)CCNC(=O)c1cccc(-c2cnc3c(NC=O)cc(-c4cccc(C(F)(F)F)c4)cn23)c1 | inactive | inactive | inactive | inactive |  |  | 
c1ccc2c(N3CCCCCC3)nc(CN3CCCCC3c3nccs3)nc2c1 (stereo unspecified) | inactive | inactive | inactive | 13.9 µM (active) |  |  | 
CC1Sc2ccc(C(=O)OCc3ccccc3Cl)cc2NC1=O (stereo unspecified) | inactive | inactive | inactive | inactive |  |  | 
CCCCN(C(=O)c1cccc2c(=O)c(C)c(-c3ccccc3)oc12)c1ccccc1 | inactive | inactive |  | inactive | 8.49% [at 17.1 µM, percent relative to cAMP agonist control] |  | 
COc1cc2c3nnc(-c4ccccc4)c-3cn(Cc3ccc(F)cc3)c2cc1OC | inactive | inactive | inactive | inactive |  |  | 
CC(c1ccc(N(C)C)cc1)c1ccnc2ccccc12 (stereo unspecified) | inactive | inactive | inactive | inactive |  |  | 
CN(C)c1ccc(/C=C/C=C/c2ccnc3ccccc23)cc1 | inactive | inactive | inactive | inactive |  |  | 
Cc1ccc(S(=O)(=O)N2[C@@H](CO)CO[C@H]2CC(=O)c2ccc(F)cc2)cc1 | inactive | inactive | inactive | inactive |  |  | 
O=C(NCc1ccc(F)cc1)c1ccc2c(=O)n3c(nc2c1)CCCCC3 | inactive | inactive | inactive | inactive |  |  | 
